# Reference: PubChem BioAssay (Tox21)
# Inconclusive results are not listed. Values without a mark were called inactive. Calls of active or inactive are those of the source. Calls follow the shape of the dose curve; as a rule, active = well fitted activation curve with a large enough effect in the repeat runs; inconclusive = weak or mixed curves; inactive = flat fitted curve, though single readings scatter.
# Experiment: A CellTox Green Cytotoxicity Assay to monitor cytotoxicity in HEK293 cells - 16 hour (AID 1224888); also: nearly all actives have a fitted effect of over 35% in size
# Settings: CellTox Green fluorescence; series mostly up to 76.8 µM; activity change: at the top concentration
# Source text: National Center for Advancing Translational Sciences [NCATS]
# NIH Chemical Genomics Center [NCGC]
# U.S. Environmental Protection Agency [EPA]
# National Institutes of Environmental Health Sciences [NIEHS]
# National Toxicology Program [NTP]
# Cell-based models are critical for drug discovery. Determining the natural cytotoxic effects resulting from test compounds is an essential research activity. A CellTox Green Cytotoxicity Assay to monitor cytotoxicity in real time of continues cell culture during 40 hours of the compound treatment was used to screen Tox21 10K library compounds in Hek293 cells. CellTox Green Cytotoxicity Assay is a nonlytic, homogeneous, biofluorescent method to measure cytotoxicity in cell culture after experimental manipulation. The assay system uses a proprietary asymmetric cyanine dye that is excluded from viable cells but preferentially stains the dead cell's DNA. […] Viable cells produce no appreciable increases in fluorescence. Therefore, the fluorescence signal produced by the binding interaction with dead cell DNA is proportional to cytotoxicity.
# The mixture of Hek293 cell suspension and reagents were dispensed at 600cells/6 ul/well in 1536-well tissue culture treated black solid bottom plates using a Multidrop dispenser. After the assay plates were incubated at a 37 C/5% CO2 incubator for 5 hours, 23 nL of compounds dissolved in DMSO, positive and negative controls was transferred to the assay plate by a pintool work station. The plates were incubated at 37 C for 40 hours. The fluorescence intensity were measured at 0h, 8h, 16h, 24h, 32h and 40h time points using ViewLux plate reader during compound treatment.
# % is scaled to controls: 0 for no effect and ±100 for the full control effect; potency is read from the fitted curve at half-maximal effect.
SMILES,activity change,Potency
O=c1c(O)c(-c2ccc(O)cc2O)oc2cc(O)cc(O)c12,-1.61%,–
CC(N=C(NC#N)Nc1ccncc1)C(C)(C)C (stereo not given),"-1.67% [at 35.3 µM, hits give high values]",–
C=CCn1c(=O)n(CC=C)c(=O)n(CC=C)c1=O,6.15%,–
Cc1nc(-c2ccc(Cl)cc2)oc1COC(C)(C)C(=O)O,"-12.1% [at 35.3 µM, hits give high values]",–
OC1CCC(C2CCCCC2)CC1 (stereo not given),-0.0795%,–
CCN(CCN)c1cccc(C)c1,-0.176%,–
CCCc1ccc(OCC(=O)N2CCN(C(=O)COc3ccc(CCC)cc3OC)CC2)c(OC)c1,"17.4% [at 35.3 µM, hits give high values]",–
Cc1cccc2cccnc12,0.056%,–
CC[N+](CC)(CC)CCOc1ccc(/C=C/c2ccccc2)cc1,"-2.88% [at 35.3 µM, hits give high values]",–
c1ccsc1,-2.81%,–
CN1CCN(Cc2cc(-c3ccc4[nH]c(=O)oc4c3)co2)[C@@H](c2ccc(F)cc2)C1,6.16%,–
CCCCCCCCCCCCOC(=O)c1ccc(O)cc1,13.5%,–
CCCCNS(=O)(=O)c1ccc(C)cc1,-3.63%,–
CCN(CC)c1ccc2c(-c3ccc(S(=O)(=O)O)cc3S(=O)(=O)[O-])c3ccc(=[N+](CC)CC)cc-3oc2c1,-17.7%,–
CN1CCCCC1CCN1c2ccccc2Sc2ccc(S(C)=O)cc21 (stereo not given),"3.64% [at 35.3 µM, hits give high values]",–
O=c1[nH]c(=O)n([C@H]2C[C@H](O)[C@@H](CO)O2)cc1F,"-6.93% [at 35.3 µM, hits give high values]",–
O=C(O)CN(CCN(CC(=O)O)CC(=O)O)CC(=O)O,–,1.96 µM (active)
S=C([S-])NCCNC(=S)[S-].S=C([S-])NCCNC(=S)[S-].[Mn+2].[Zn+2],"-5.05% [at 35.3 µM, hits give high values]",–
COCCOc1cc2cc(C(=O)NC3CCN(C(C)C)CC3)n(CC(=O)Nc3ccc(Cl)cn3)c2cn1,-10.1%,–
CNc1ccc([N+](=O)[O-])cc1,0.225%,–

SMILES,activity change,Potency
Cc1ccc(N/N=c2\c(=O)cc/c(=N\Nc3ccc(S(=O)(=O)O)cc3)c2=O)c(C)c1,-22.8%,–
CCOC(=O)c1ccc(C2CCC(NC[C@H](O)COc3ccc(O)c(NS(C)(=O)=O)c3)CC2)cc1 (stereo not given in full),17.8%,–
CC(C)(C)CC(C)(C)c1ccc(Nc2ccc(C(C)(C)CC(C)(C)C)cc2)cc1,"5.08% [at 6.97 µM, hits give high values]",–
O=C(O)CCN(C1(C(=O)NO)CCCC1)S(=O)(=O)c1ccc(Oc2ccc(F)cc2)cc1,-3.99%,–
COc1cc(C)ccc1O,1.3%,–
CN1CCC[C@@H]1CCO[C@](C)(c1ccccc1)c1ccc(Cl)cc1,–,23.9 µM (active)
Cc1ccc(C)cc1,7.31%,–
O=[N+]([O-])c1cccc(C(F)(F)F)c1,-5.56%,–
C[C@H]1NCc2cc(-c3ccc4c(=O)c(C(=O)O)cn(C5CC5)c4c3OC(F)F)ccc21,"-0.109% [at 15.8 µM, hits give high values]",–
C[C@@H](O)[C@H](N)C(=O)O,"-2.81% [at 15.8 µM, hits give high values]",–
Cc1c2ccccc2c(C)c2c1ccc1ccccc12,16.2%,–
O=C(Oc1ccccc1)Oc1ccccc1,23.4%,–
CC(C)(C)c1ccc(C(O)CCCN2CCC(C(O)(c3ccccc3)c3ccccc3)CC2)cc1 (stereo not given),–,13.4 µM (active)
Oc1ccccc1O,–,inactive
O=C(/C=C/c1ccccc1)OC/C=C/c1ccccc1,-18.1%,–
OCCN1CCN(CCCN2c3ccccc3Sc3ccc(C(F)(F)F)cc32)CC1,–,26.8 µM (active)
CCCNCCC,-8.81%,–
c1ccc(SSc2ccccc2)cc1,2.09%,–
C/C=C/C=C/COC(=O)C(C)C,2.14%,–
Cc1c(C)c([N+](=O)[O-])c(C(C)(C)C)c([N+](=O)[O-])c1C,10.5%,–
